Assay outcomes (PubChem BioAssay)
USP28 inh – blocks human USP28 ubiquitin-rhodamine cleavage; purified USP28, Ub-rhodamine cleavage fluorescence, 30 min; inhibition, % at 25 µM; Q96RU2; 47,000 tested, 3% active
Target sequence (Q96RU2 whole entry, looked up): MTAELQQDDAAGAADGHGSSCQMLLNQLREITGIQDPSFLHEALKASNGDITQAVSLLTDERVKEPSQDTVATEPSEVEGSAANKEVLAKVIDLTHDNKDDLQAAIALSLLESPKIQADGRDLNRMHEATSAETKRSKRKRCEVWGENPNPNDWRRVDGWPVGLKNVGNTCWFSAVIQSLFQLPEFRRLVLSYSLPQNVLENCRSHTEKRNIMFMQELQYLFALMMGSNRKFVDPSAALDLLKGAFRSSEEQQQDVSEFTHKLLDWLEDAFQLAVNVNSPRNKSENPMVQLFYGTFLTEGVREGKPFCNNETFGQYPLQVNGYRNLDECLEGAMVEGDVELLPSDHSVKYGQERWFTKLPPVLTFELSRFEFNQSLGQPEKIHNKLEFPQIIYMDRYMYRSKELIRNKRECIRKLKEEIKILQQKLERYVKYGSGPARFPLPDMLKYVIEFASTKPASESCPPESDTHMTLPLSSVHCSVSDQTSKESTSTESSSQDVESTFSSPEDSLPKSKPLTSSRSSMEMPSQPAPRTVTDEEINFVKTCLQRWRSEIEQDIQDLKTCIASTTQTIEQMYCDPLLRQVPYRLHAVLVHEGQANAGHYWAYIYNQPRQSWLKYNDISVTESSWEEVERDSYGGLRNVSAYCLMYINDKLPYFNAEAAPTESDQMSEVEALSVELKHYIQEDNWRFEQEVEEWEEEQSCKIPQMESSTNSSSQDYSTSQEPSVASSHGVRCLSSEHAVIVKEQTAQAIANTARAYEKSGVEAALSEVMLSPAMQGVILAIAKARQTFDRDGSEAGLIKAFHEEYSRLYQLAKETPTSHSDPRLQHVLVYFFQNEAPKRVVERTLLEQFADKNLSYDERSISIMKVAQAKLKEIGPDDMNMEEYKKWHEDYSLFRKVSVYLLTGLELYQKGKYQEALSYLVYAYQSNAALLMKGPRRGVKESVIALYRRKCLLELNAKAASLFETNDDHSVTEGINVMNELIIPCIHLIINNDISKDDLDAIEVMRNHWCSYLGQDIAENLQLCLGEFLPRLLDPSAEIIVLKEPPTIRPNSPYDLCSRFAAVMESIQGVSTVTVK
USP17 inh – human USP17-like deubiquitinase inhibition; AID 1645855; purified USP17, Ub-rhodamine cleavage fluorescence, 3 h; 47,000 tested, 6.5% active; inhibition, % at 50 µM
USP8 block – inhibitors of human USP8 deubiquitinase; P40818; purified USP8, Ub-rhodamine cleavage fluorescence, 30 min; inhibition, % at 20 µM; 47,000 tested, 4.2% active
USP30 block – blocks human USP30 ubiquitin-rhodamine cleavage; Q70CQ3; purified USP30, Ub-rhodamine cleavage fluorescence; inhibition, % at 25 µM; 47,000 tested, 5.3% active
USP10 inh – human USP10 deubiquitinase inhibition. inhibition, % at 20 µM. Q14694. AID 1645856. purified USP10, Ub-rhodamine fluorescence, 60 min. 47,000 tested, 1.1% active
Numbers without * were called inactive. This is a sample that favours compounds with a hit; in the whole collection about 14% have one here. Cut-off read from the data, not from the text of the source: active = inhibition above about 30%; inactive = the rest.

What do the screens show for `Cc1ccc(Cl)cc1N(Cc1ccc(C(=O)N2CCOCC2)cc1)S(=O)(=O)c1ccccc1`?
USP28 inh: 16.0; USP8 block: 16.8; USP30 block: 49.6*; USP10 inh: 1.6

How did Cc1ccc(CCNC(=O)CSc2nnc(-c3ccncc3)o2)cc1 do in these assays?
USP28 inh: 15.4; USP17 inh: 12.0; USP8 block: 17.4; USP30 block: 25.7; USP10 inh: -1.5

Results for COc1ccc(Cl)cc1-n1nnc(C(=O)Nc2cccc(C)c2C)c1C ?
USP28 inh: 11.1; USP17 inh: 16.6; USP8 block: 18.7; USP30 block: 18.0; USP10 inh: 6.7

What do the screens show for `CC(C)(C)c1cc(C(=O)N2CCC(O)(CN3CCOCC3)C2)n[nH]1` (configuration not stated)?
USP28 inh: -7.6; USP17 inh: -10.8; USP8 block: -0.4; USP30 block: -8.0; USP10 inh: 8.2

How did Cn1c(CCN2CCN(c3ccccn3)CC2)nc2cc(NC(=O)c3ccccc3)ccc21 do in these assays?
USP28 inh: -1.3; USP17 inh: -4.3; USP8 block: 7.5; USP30 block: 10.1; USP10 inh: -0.4

Results for O=C(Nc1cccnc1)N1C[C@@H]2c3nccn3-c3ccccc3[C@@H]2C1 ?
USP28 inh: -5.6; USP17 inh: -8.2; USP8 block: -2.4; USP30 block: -34.0; USP10 inh: -5.2

Results for O=c1[nH]c2ccccc2c(=O)n1CCc1nc(-c2ccc(F)cc2)no1 ?
USP28 inh: -6.9; USP17 inh: 35.6*; USP8 block: -7.2; USP30 block: -0.3; USP10 inh: 0.2

How did CCNC(=O)N1CCC2(C1)c1ccccc1S(=O)(=O)N2Cc1ccc(OC)cc1 (configuration not stated) do in these assays?
USP28 inh: -15.9; USP17 inh: -1.5; USP8 block: 4.4; USP30 block: -8.2; USP10 inh: -0.1

Results for CCOC(=O)c1ccccc1NC(=O)C(=O)CC(=O)c1ccc(OC)cc1 ?
USP28 inh: 24.1; USP17 inh: 31.4*; USP8 block: 77.9*; USP30 block: -18.1; USP10 inh: 2.6

How did COc1ccccc1CNC(=O)CCCCn1c(=O)c2ccccc2n(Cc2ccccc2C#N)c1=O do in these assays?
USP28 inh: 21.1; USP17 inh: 64.7*; USP8 block: 0.0; USP30 block: 27.3; USP10 inh: 28.4

Results for O=C(Nc1ccc(Cl)cc1)C1C2C=CC3(O2)C1C(=O)N(CCCN1CCN(Cc2ccccc2)CC1)C3C(=O)NC1CCCCC1 (configuration not stated) ?
USP28 inh: -0.7; USP17 inh: -7.5; USP8 block: -40.6; USP30 block: -16.3; USP10 inh: -3.5

Results for Cc1cc(F)ccc1N1C(=O)CN(S(C)(=O)=O)CC1(C)C(=O)NCc1ccccc1 (configuration not stated) ?
USP28 inh: -1.4; USP17 inh: 0.6; USP8 block: 5.7; USP30 block: -5.1; USP10 inh: 0.8

What do the screens show for `Cc1nnc(Nc2cccc(C3CCCNC3)n2)s1` (configuration not stated)?
USP28 inh: 12.0; USP17 inh: 1.7; USP8 block: -38.8; USP30 block: 23.3; USP10 inh: 1.8

How did O=C(COc1ncnc2ccccc12)Nc1ccc2c(c1)OC1(CCCC1)O2 do in these assays?
USP28 inh: 25.9; USP17 inh: 59.8*; USP8 block: 58.2*; USP30 block: 10.2; USP10 inh: 9.8

Results for COc1ccc(-c2ccccc2CC2CN(C(=O)c3nccn3C)CCNC2=O)cc1 (configuration not stated) ?
USP28 inh: -5.5; USP17 inh: -6.3; USP8 block: -14.7; USP30 block: -0.1; USP10 inh: -1.3

What do the screens show for `Cn1c(CNC(c2ccccc2)c2ccccc2)nc2ccccc21`?
USP28 inh: -0.1; USP17 inh: 4.2; USP8 block: 0.1; USP30 block: 4.3; USP10 inh: 4.4

What do the screens show for `Cc1c(C)c(C(=O)O)c(O)c(C)c1O`?
USP28 inh: -0.8; USP17 inh: -0.3; USP8 block: -39.2; USP30 block: 0.6; USP10 inh: -4.4

How did O=C(Cc1cccc(F)c1)N1CCc2c(nc(N3CCCC3)[nH]c2=O)C1 do in these assays?
USP28 inh: -7.2; USP17 inh: -1.9; USP8 block: -18.9; USP30 block: -4.3; USP10 inh: 1.9

Results for COc1ccc(-c2cc(C(=O)Nc3ccc4c(c3)OCO4)c3ccccc3n2)cc1 ?
USP28 inh: -13.3; USP17 inh: 11.5; USP8 block: 5.9; USP30 block: -55.4; USP10 inh: 0.3

What do the screens show for `COc1ccccc1-c1noc(-c2nnn(Cc3nc(-c4ccc(C)cc4)oc3C)c2C)n1`?
USP28 inh: -12.5; USP17 inh: -7.3; USP8 block: 1.8; USP30 block: 31.7*; USP10 inh: -1.9

Results for CCC(CC)C(=O)c1c[nH]c(C(=O)NCc2cccs2)c1 ?
USP28 inh: -0.4; USP17 inh: 27.2; USP8 block: 5.5; USP30 block: 38.2*; USP10 inh: 0.1

What do the screens show for `CCCc1cc(=O)oc2cc(OCC(=O)NCc3ccccn3)ccc12`?
USP28 inh: 17.2; USP17 inh: 61.2*; USP8 block: 28.7; USP30 block: 60.0*; USP10 inh: 5.0

What do the screens show for `COc1ccc(-c2nonc2NC(=O)C(c2ccccc2)c2ccccc2)cc1OC`?
USP28 inh: 12.3; USP17 inh: 0.0; USP8 block: 20.8; USP30 block: 50.6*; USP10 inh: 6.4

What do the screens show for `CCc1csc(-c2cn(CC(=O)Nc3cccc(C)c3C)cn2)n1`?
USP28 inh: 20.5; USP17 inh: 50.9*; USP8 block: -27.5; USP30 block: 57.8*; USP10 inh: 4.1

How did OCc1ccccc1-c1cnc2sc(NC3CCCCC3)nn12 do in these assays?
USP28 inh: -6.4; USP17 inh: -22.7; USP8 block: -15.1; USP30 block: -15.5; USP10 inh: 1.5

What do the screens show for `COc1ccc(S(=O)(=O)NCc2nnnn2-c2ccc(C)cc2)cc1C`?
USP28 inh: 14.1; USP17 inh: 8.7; USP8 block: 24.9; USP30 block: 18.9; USP10 inh: 3.1

Results for CCCN1CCN(c2ccc(C(=O)O)cc2NS(=O)(=O)c2ccccc2)CC1 ?
USP28 inh: -7.9; USP17 inh: 0.3; USP8 block: 74.2*; USP30 block: -13.3; USP10 inh: -0.1

How did O=C(CSc1nc2ncc(Cl)cc2[nH]1)Nc1ccc(OCc2ccccc2)cc1 do in these assays?
USP28 inh: -13.6; USP17 inh: 38.1*; USP8 block: -4.7; USP30 block: -58.4; USP10 inh: 10.7

How did O=S(=O)(NC1CCCc2ccccc21)c1ccc(F)cc1 (configuration not stated) do in these assays?
USP28 inh: 18.8; USP17 inh: 13.1; USP8 block: 12.2; USP30 block: 33.8*; USP10 inh: 6.8
